Bioassay records: PubChem, National Center for Advancing Translational Sciences (NCATS)
LmPK inhibitor: LmPK (Leishmania mexicana) enzyme inhibition; Potency, µM (titrated, usually from 57.5 µM), for the others: top-dose activity change, negative = inhibition, actives largely listed as inhibitors; purified LmPK, Kinase-Glo ATP luminescence, 1 h; 0.37% of 290,000 active; Q27686; note: potency is the fitted concentration of half-maximal effect; % is set by controls: 0 for no effect and ±100 for the full control effect
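Pyruvate kinase activity monitored as ATP production (luciferase luminescence). Conditions: 0.1 nM enzyme, 0.5 mM PEP, 0.1 mM ADP, 1 h, RT; normalized against uninhibited and no-enzyme wells.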
RE007 growth inh: less growth of the S. pombe RE007 Vpr strain. Potency, µM (titrated, usually from 92.2 µM), without a hit: at the top dose activity change, negative = less growth, usual class: inhibitors. 0.21% of 360,000 active. S. pombe RE007 Vpr strain, BacTiter-Glo ATP luminescence, 24 h; active = well fitted falling curve with a large enough effect; inconclusive = small, poorly fitted or top-dose-only effect; inactive = no such curve, though single readings can be large or run the other way; note: potency is the fitted concentration of half-maximal effect; % is set by controls: 0 for no effect and ±100 for the full control effect; nearly all actives have a fitted effect of over 50% in size
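Fission yeast RE007 carrying one integrated HIV-1 vpr copy, seeded at OD 0.01 in PMG+AL medium with 23 nL pinned compound. Grown 24 h at 30 degrees; viability read by BacTiter-Glo luminescence after 5 min.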
Giardia FBPA inh: blocks Giardia fructose-bisphosphate aldolase activity | A8B2U2 | purified Giardia FBPA | Potency, µM (series often up to 59.6 µM), inactives show at the top dose activity, negative = inhibition, actives largely listed as inhibitors | 0.71% of 290,000 active | AID 2451; note: potency is the fitted concentration of half-maximal effect; % is set by controls: 0 for no effect and ±100 for the full control effect; nearly all actives have a fitted effect of over 55% in size
Target sequence (A8B2U2 whole entry, looked up): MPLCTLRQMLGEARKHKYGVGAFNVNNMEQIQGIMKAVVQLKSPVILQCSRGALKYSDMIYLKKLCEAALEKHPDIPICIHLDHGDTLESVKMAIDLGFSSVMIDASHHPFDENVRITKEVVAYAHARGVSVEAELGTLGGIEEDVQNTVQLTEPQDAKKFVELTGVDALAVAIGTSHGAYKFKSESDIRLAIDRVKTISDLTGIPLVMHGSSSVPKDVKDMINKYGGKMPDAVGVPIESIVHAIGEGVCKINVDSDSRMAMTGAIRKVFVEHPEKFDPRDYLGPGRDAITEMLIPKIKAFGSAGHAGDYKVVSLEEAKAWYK
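Giardia FBPA (40 nM reagent) was preincubated 10 min at RT with compound (up to 57.5 uM final), then substrate plus GAPDH/TPI/NAD/arsenate coupling system with diaphorase/resazurin was added; resorufin fluorescence (525/598 nm) was read after 20 min.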
Shiga toxin inh: Shiga toxin inhibition | Vero cells, Shiga toxin protein synthesis inhibition reporter | 9.2% of 290,000 active | AID 2315 | inhibition, % at 38.7 µM; in the data active = inhibition mostly above about 28%, no sharp cut-off; inactive = mostly below about 43%; note: 0% is about no effect
TbPYK inhibitor: inhibitors of Trypanosoma brucei pyruvate kinase | Potency, µM (highest dose often 76.8 µM), for the others: at the highest dose activity, negative = inhibition, usual class: inhibitors | TbPYK enzyme, Kinase-Glo Plus ATP luminescence, 45 min | AID 624173 | Q57TT1 | 0.12% of 410,000 active; note: potency is the fitted concentration of half-maximal effect; % is set by controls: 0 for no effect and ±100 for the full control effect; nearly all actives have a fitted effect of over 50% in size
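Enzyme and substrate buffer are dispensed first and compound is pin-transferred. ADP at 130 uM final then starts the reaction, which runs 45 min at room temperature. Detection reagent is added for 10 min before luminescence is imaged.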
CHX counter: counter-screen for Shiga toxin inhibitors: cycloheximide protein synthesis inhibition; cell reporter, cycloheximide protein synthesis inhibition counterscreen; max response, %; 12% of 300,000 active; in the data active = max response mostly above about 13%, no sharp cut-off; inactive = mostly below about 14%; note: read at 38.3 µM for the half of the compounds with a filed dose; 0% is about no effect
Active calls of the source: *; ? = inconclusive; nt = not tested or not shown; + = active, no number; [ ] = remark or other dose. This excerpt belongs to a sample that is enriched for hits. Unless noted, calls come from the whole dose curve; as a rule, active = well fitted curve in the direction sought with a large enough effect; inconclusive = small, poorly fitted or top-dose-only effect, or another doubt; inactive = no such curve, though single readings can be large; an effect the other way counts as inactive or inconclusive.

SMILES | LmPK inhibitor | RE007 growth inh | Giardia FBPA inh | Shiga toxin inh | TbPYK inhibitor | CHX counter
CC[C@@H]([C@H](C)O)n1ncn(-c2ccc(N3CCN(c4ccc(OCC5CO[C@@](Cn6cncn6)(c6ccc(F)cc6F)C5)cc4)CC3)cc2)c1=O (some centres not stated) | nt | nt | nt | nt | 17% | nt
O=C(O)CCC(=O)Nc1ccc(-c2nc3ccc(C(=O)c4ccccc4)cc3[nH]2)cc1 | 0% | 14% | 6% | nt | -9% | 21*
Cc1ccc(CNc2ccc3c(c2)nc(C)n3C)cc1 | 1% | -6% | -28% | nt | -4% | 30*
Cn1cc(Br)c(C(=O)N/N=C/c2cccc(OC3CSC3)c2)n1 | -10% | 14% | -27% | + | -3% | 57*
CC(=O)Nc1cc(-c2ccccc2)cn2c(-c3ccc(F)cc3)cnc12 | nt | -3%[18.4 µM] | nt | nt | -12% | nt
CC1CN(C(=O)c2cc([N+](=O)[O-])cc([N+](=O)[O-])c2)CC(C)O1 (configuration not stated) | 1% | 4% | -2% | 104* | 0% | 42*
CN(Cc1ccccc1)c1ncnc2c1cnn2-c1ccccc1 | 1% | ? | 0% | 98* | -2% | 55*
CC(C)C[C@@H](CN1CCC[C@H]1CN1C(=O)C(=O)NC[C@@H]1Cc1ccc(O)cc1)N1C[C@H](Cc2ccc(O)cc2)N(CC2CCCCCC2)C(=O)C1=O | nt | -10% | nt | nt | -2% | nt
COc1ccc(NC(=O)C2(C)CCN2CCOc2ccccc2)cc1OC (configuration not stated) | nt | -1%[18.4 µM] | nt | nt | -8% | nt
O=C(Nc1ccccc1F)NC1CCCCCCC1 | -2% | 7% | -7% | 98* | -4% | 57*
CCc1ccc(NC(=O)CSc2nc(N)c(NC(=O)c3ccc(F)c(F)c3)c(=O)[nH]2)cc1 | -7% | -4% | -21% | 25* | 1% | 17*
CCOC(=O)c1ccc(Nc2ncnc3c2cnn3C)cc1 | 0% | -2% | 3% | 6 | -1% | 0
CN(C(=O)c1cncc(Br)c1)C1C2CC3CC(C2)CC1C3 (configuration not stated) | -5% | -2% | 13% | 25 | -13% | 19*
Cc1cccc(NC(=O)NNC(=O)CCc2ccccc2)c1 | 1% | 19% | 10% | -4 | -4% | 0
O=C(NC(=S)NCCC1=CCCCC1)c1ccccc1Br | 4% | -14% | -1% | 9 | -11% | 27*
O=C(NCC1COc2ccccc2O1)c1ccccc1 (configuration not stated) | 0% | 18% | 9% | 103* | 2% | 50*
COc1cc(CNc2ccc(C)c(C)c2)cc(OC)c1OC | 4% | 5% | ? | 115 | 6% | 35
C/C=C/c1ccc2oc(-c3ccc(O)cc3)c(C)c2c1 | nt | nt | 0% | nt | nt | nt
C/C(CCc1oc2ccc(Cl)cc2c1-c1ccc(C)o1)=N\O | -8% | -26% | -8% | 20 | -9% | 0
COc1cc(O)cc2cc3c(c(O)c12)C(=O)CC(C)(O)O3 (configuration not stated) | -4% | 3% | ? | 37* | -15% | 35*
Cc1nn(CCCC(=O)NCc2ccccc2)c(=O)c2cc3sccc3n12 | nt | nt | nt | nt | -5% | nt
O=C1c2ccccc2C(=O)N1CCCCNc1ccccc1 | nt | 10% | nt | nt | -5% | nt
Cc1cc(C)n(CCNC(=O)CC2C(=O)NCCN2CC2CCCCC2)n1 (configuration not stated) | 0% | 0% | -10% | -4 | 3% | -1
COC(=O)c1ccc(C(=O)NC(=S)Nc2nc3c(s2)CCCC3)cc1 | -1% | nt | ? | 63 | -8% | 20*
COc1cccc(CN(C)CC(=O)Nc2ccccc2C(C)C)c1 | 1% | -14% | ? | -3 | -13% | -3
SMILES | LmPK inhibitor | RE007 growth inh | Giardia FBPA inh | Shiga toxin inh | TbPYK inhibitor | CHX counter
Cc1ccc([N+](=O)[O-])c(OCc2ncc(Cl)n2C)c1 | -4% | -3% | -9% | 72* | 2% | 39*
O=C1C(N2CCOCC2)=C(n2nnc3ccccc32)C(=O)c2ccccc21 | -18% | -13% | ? | 26 | -1% | 45*
O=C(/C=C/c1ccc(F)cc1)N1CCN(c2ccccn2)CC1 | 0% | 5% | 1% | + | -4% | 15
Cc1ccc(N2C(=O)/C(=C/c3ccco3)SC2=S)cc1 | 4% | -11% | -23% | 2 | 8% | 16*
CN1C(=O)CSC1=S | -10% | 1%[18.4 µM] | -12% | -5 | -3% | -4
CCCCn1nnc(NC(=O)c2ccc([N+](=O)[O-])cc2Cl)n1 | 0% | 5% | -12% | 26 | 4% | 14
CCCCC(=O)Nc1nc2ccc(C(=O)OC)cc2s1 | 2%[11.5 µM] | -1% | 2% | 97* | -6% | 27*
CCOC(=O)N/N=C/c1cn(CCCOc2ccccc2)c2ccccc12 | 5% | -4% | 2% | 66* | 0% | 46*
COc1cccc(C(=O)Nc2sc3c(c2C(=O)O)CCCC3)c1 | 3% | -13% | -25% | 104* | 0% | 37*
O=C(NNC(=S)Nc1ccccc1)Nc1ccccc1 | 4% | 14% | -12% | 88* | -9% | 34*
CC1(CCc2ccccc2)NC(=O)NC1=O (configuration not stated) | nt | -4% | nt | nt | -11% | nt
O=C(COc1ccc(Cl)cc1Cl)Nc1ccc(C(=O)OC2CCCCC2)cc1 | nt | nt | nt | nt | -1% | nt
O=C(N/N=C/c1cc2c(cc1Cl)OCO2)c1ccccn1 | nt | -2% | nt | nt | -11% | nt
CSc1ccccc1C(=O)C1CCCN(C(=O)c2ccc(N3CCOCC3)cc2)C1 (configuration not stated) | 6% | -3% | 4% | 34* | -5% | 17*
COc1ccc(/C=N/n2cc(-c3ccccc3)nc2N)cc1 | -2% | 14% | 2% | 43* | 5% | 28*
O=C1CCCC1C(=O)Nc1ccc2ccccc2c1 (configuration not stated) | 0% | nt | -1% | 45* | 5% | 17*
Cc1ccc(S(=O)(=O)NCc2cccnc2)cc1C(=O)NC1CCCCC1 | nt | 12% | nt | nt | -1% | nt
Cc1cc(-c2ccccc2)nc(N/N=C/c2ccc(O)cc2O)n1 | -1% | ? | 20% | 91* | 0% | 23*
Cc1ccc(-c2cc3nn(-c4ccccc4)c(N)c3c(=O)o2)cc1 | 5% | -17% | 1% | 76* | -2% | 40*
CCOC(=O)C1CCCN(C(=O)c2ccc3c(c2)C(C)(C)CCC3(C)C)CC1 (configuration not stated) | nt | -6%[18.4 µM] | nt | nt | 0% | nt
O=C(Nc1ccc(Cl)cn1)c1cccc(S(=O)(=O)N2CCCCCC2)c1 | nt | 7% | nt | nt | 8% | nt
CCc1ccc(NC(=O)N(C2CCCCC2)C(C)c2cccnc2)cc1 (configuration not stated) | -2% | -16% | 0% | 80 | 5% | 33*
CCC1CN(C(=O)Nc2cc(Cl)c(OC)cc2OC)c2ccccc2O1 (configuration not stated) | nt | nt | nt | nt | -4% | nt
COc1cc(/C=N/Nc2nc(C)cc(C)n2)ccc1O | nt | -15% | nt | nt | 5% | nt
COCc1ccccc1C1=CC(=O)C[C@H](c2ccc(OC)cc2)C1 | nt | 10% | nt | nt | -3% | nt
